Assay outcomes from PubChem.
Shown are actives, neighbours in structure and some others; about 8% of the full set was active somewhere.
KB-3-1 tox – qHTS assay for MDR1-selective chemotherapeutics: Primary screen using the parental adenocarcinoma cell KB-3-1; KB-3-1 viability, CellTiter-Glo ATP luminescence, 72 h; Potency, µM (titrated, usually from 46.1 µM), hits mostly cytotoxic; actives 1.4% (n = 400,000); AID 1347075, 2019; also: % is scaled to controls: 0 for no effect and ±100 for the full control effect; nearly all actives have a fitted effect of over 60% in size
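Using CellTiter-Glo luminescence, growth of non-resistant KB-3-1 adenocarcinoma cells is assessed 72 h after pin-tool compound addition at 37 °C. Normalized responses across the concentration series yield fitted curves.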
SW480 rerep – A quantitative high throughput screen for small molecules that induce DNA re-replication in SW480 colon adenocarcinoma cells | actives 1.8% (n = 340,000) | Potency, µM (doses to about 46.1 µM), inactives show at the top dose re-replication activation, actives largely listed as activators | SW480 DNA re-replication, Hoechst DNA content imaging, 48 h; also: % of control where 0% means no effect; nearly all actives have a fitted effect of over 55% in size
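SW480 cells exposed to compounds for 48 hr at 37 C, 5% CO2, then Hoechst-stained 40 min. Nuclear DNA content imaged by fluorescence scanning (405 nm excitation, 500-530 nm emission); re-replication scored as increased high-intensity nuclei.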
HT1080-NT tox – qHTS for induction of synthetic lethality in tumor cells producing 2HG: qHTS for the HT-1080-NT fibrosarcoma cell line | HT-1080-NT fibrosarcoma viability, CellTiter-Glo ATP luminescence, 48 h | actives 1.6% (n = 360,000) | Potency, µM (highest dose often 46.1 µM), for the others: at the highest dose activity, negative = less viability, actives largely listed as cytotoxic;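 also: NT is the 2HG producing partner of a matched IDH1 knockdown line; 0% = DMSO-treated cells and -100% = media-only wells without cells; nearly all actives have a fitted effect of over 55% in size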
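A 48-hour cytotoxicity screen used HT-1080-NT cells plated 2 hours before compound delivery. ATP-based CellTiter-Glo luminescence measured viability, normalized to DMSO and no-cell controls.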
HT1080 IDH1KD tx – qHTS for induction of synthetic lethality in tumor cells producing 2HG: qHTS for the HT-1080-IDH1KD cell line; HT-1080 IDH1 knockdown viability, ATP luminescence, 48 h; Potency, µM (top dose mostly 46.1 µM), without a hit: at the top dose activity, negative = toxicity, usual class: cytotoxic; actives 2% (n = 360,000);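 also: 0% = DMSO wells and -100% = cell-free medium wells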
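HT-1080-IDH1KD cells (IDH1 knocked down), 750/well in RPMI with 5% FBS, treated with compound 48 h at 37 degrees C. Viability by CellTiter-Glo luminescence, normalised to DMSO and no-cell wells; concentration-response curves classed.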
MCF10A rerep – A quantitative high throughput screen for small molecules that induce DNA re-replication in MCF 10a normal breast cells | MCF 10A DNA re-replication, Hoechst nuclear intensity, 48 h | Potency, µM (top dose mostly 46.1 µM), for inactives: top-dose activity, positive = re-replication, actives largely listed as activators | actives 2.9% (n = 350,000); also: % of control where 0% means no effect; nearly all actives have a fitted effect of over 50% in size
KB-V1 cytotox – qHTS assay for MDR1-selective chemotherapeutics: Primary screen using the drug-selected MDR subline cells KB-V1; actives 3.4% (n = 400,000); KB-V1 MDR cells viability, CellTiter-Glo, 72 h; Potency, µM (titrated, usually from 46.1 µM), usual class: cytotoxic; also: % is scaled to controls: 0 for no effect and ±100 for the full control effect; nearly all actives have a fitted effect of over 60% in size
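Following 72 h at 37 degrees C with compound, KB-V1 cell viability was read by CellTiter-Glo luminescence, medium being phenol-red-free DMEM plus 10% FBS; concentration-response parameters came from normalized, curve-fitted qHTS data.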
* hit, by the source's call; i = inactive; ? = inconclusive; · = no result shown; [ ] = remark or other dose. Calls follow the shape of the dose curve; as a rule, active = well fitted curve in the direction sought with a large enough effect; inconclusive = small, poorly fitted or top-dose-only effect, or another doubt; inactive = no such curve, though single readings can be large; an effect the other way counts as inactive or inconclusive. Potency is read from the fitted curve at half-maximal effect.

SMILES	KB-3-1 tox	SW480 rerep	HT1080-NT tox	HT1080 IDH1KD tx	MCF10A rerep	KB-V1 cytotox
CN(C)CCCC1Sc2ccccc2Sc2ccccc21 (stereo not drawn)	?	?	23.1µM*	?	8.7%	i
COc1ccc(N(CC(=O)Nc2cccnc2)S(=O)(=O)c2ccc(C)cc2)cc1Cl	i	-4.3%	-2.0%	-22.0%	-4.4%	?
O=C(COc1ccc(Br)cc1Cl)N1CCN(c2ncccn2)CC1	i	-3.5%	3.8%	4.8%	-0.3%	i
CCOc1ccc(NC(=O)CCNS(=O)(=O)c2ccc3c(c2)CC(C)N3C(C)=O)cc1 (stereo not drawn)	i	-27.3%	-2.3%	9.2%	10.2%	?
Cc1cc(C(=O)OCC(=O)NC(C)(C)C)c2ccccc2n1	i	-14.4%	11.6%	-3.0%	0.9%	i
Cc1c(Cl)cccc1NC(=S)NCCc1ccc(Cl)cc1	?	13µM*	?	?	16.5%	i
COc1cccc(C2CC(c3ccc(Br)cc3)=NN2C(=O)c2ccncc2)c1OC (stereo not drawn)	18.4µM*	-40.0%	18.4µM*	18.4µM*	?	?
O=C(CSc1nc(=O)n2cc(Cl)ccc2n1)Nc1cccc2ccccc12	?	23.9%	?	-14.1%	-0.2%	25.9µM*
CCN1C(=O)[C@H]2[C@H]3CN=C(SCc4ccc(Cl)cc4)N3[C@@](CC)(C(=O)OC)[C@H]2C1=O	i	-4.9%	-7.0%	0.0%	-6.7%	i
CN(C)CC1CCCCC1OC(=O)/C=C/c1ccccc1 (stereo not drawn)	i	-42.6%	26.6%	14.1%	10.6%	i
Nc1nonc1-n1nnc(C(=O)N/N=C/c2ccncc2)c1-c1cccs1	i	?	-1.3%	14.1%	-4.4%	?
CCOC(=O)[C@]12CCCC=C1N(Cc1cccc3ccccc13)C(=O)[C@H](CC(=O)NCc1cccc(C(F)(F)F)c1)C2	i	·	?	-22.9%	·	i
COc1ccc(C(CCNCc2ccc(OC(C)C)cc2)c2ccccc2OC)cc1 (stereo not drawn)	?	?	?	?	?	23.1µM*
Cc1c(N2C(=O)/C(=C\c3ccccc3O)SC2=S)c(=O)n(-c2ccccc2)n1C	i	18.4µM*	-5.9%	4.1%	?	i
CC1(C)CC(=O)C=C(c2ccc(COC(=O)C(c3ccccc3)c3ccccc3)cc2)C1=O	i	·	-23.5%	?	·	i
Nc1c(N(CCC2=CCCCC2)C(=O)COc2ccc(F)cc2Cl)c(=O)[nH]c(=O)n1Cc1ccccc1	8.2µM*	0.4%	18.4µM*	10.3µM*	11.6µM*	?
CCC(CNc1cc(OC)cc2cccnc12)NC1CCCCC1 (stereo not drawn)	i	247.8%	-7.0%	-2.1%	?	i
COc1ccc2cnnc(SCC(=O)Nc3ccc(C(C)=O)cc3)c2c1OC	i	-6.3%	1.1%	-0.4%	-8.5%	5.17µM*
CC(C)c1c(O)nc(SCCN(C)C)[nH]c1=O	i	2.2%	5.2%	3.4%	-3.3%	i
O=C(NCCN1CCN(c2ccccc2)CC1)Nc1cccc(Cl)c1	i	37.4%	20.6µM*	18.4µM*	?	i
Cc1cc(Nc2cc(Cl)nc(Sc3ccc(NC(=O)C4CC4)cc3)n2)n[nH]1	1.64µM*	20.6µM*	·	·	34.3%	i
O=S(=O)(NC1CCCCC1N1CCN(c2ccc(F)cc2)CC1)c1ccccc1 (stereo not drawn)	i	3.4%	-0.4%	-11.3%	25.9µM*	i
O=c1oc2c3c(ccc2c2ccccc12)OCN(Cc1cccc(Cl)c1)C3	i	·	·	·	·	i
CNC(=S)N/N=C/c1ccc(-c2cccc(C(=O)O)c2)o1	14.6µM*	-77.1%	?	?	3.8%	20.6µM*
COc1cc2c(cc1OC)CN(c1nc(-c3cccnc3)nc3ccccc13)CC2	i	5.5%	18.4µM*	18.4µM*	?	?
SMILES	KB-3-1 tox	SW480 rerep	HT1080-NT tox	HT1080 IDH1KD tx	MCF10A rerep	KB-V1 cytotox
Oc1ccccc1-c1nc(N2CCCC2)c2ccccc2n1	i	-4.5%	11.6%	12.7%	2.0%	i
Cc1cc(Br)ccc1OCCOCCN1CCCC1	i	1.4%	-14.3%	-4.8%	0.8%	i
COC(=O)CSC1=C(C#N)C(c2cccc(F)c2)CC(=O)N1 (stereo not drawn)	16.4µM*	?	14.6µM*	?	?	?
Cc1nc2c(c(C)nn2-c2ccccc2)c(C)c1CCC(=O)Nc1ccccc1	i	·	·	·	·	i
O=C(NCc1ccccc1Cl)C1CCCN(S(=O)(=O)c2cnc[nH]2)C1 (stereo not drawn)	i	-2.1%	1.8%	4.9%	-1.5%	i
C=CCn1c(SCC(=O)Nc2cc(C)c(Cl)cc2OC)nnc1-c1ccco1	i	-12.2%	?	?	17.8%	2.31µM*
CCOc1ccccc1N1CC(C(=O)Nc2ccccc2CC)CC1=O (stereo not drawn)	?	-14.4%	-4.6%	12.4%	-13.5%	?
CCCOc1ccc(C2C3=C(CCCC3=O)N(CC(=O)O)C3=C2C(=O)CCC3)cc1OCC	i	5.7%	0.5%	7.3%	-13.7%	i
COc1cccc(C2c3[nH]c4ccccc4c3CCN2Cc2cnc(C)s2)c1OC (stereo not drawn)	?	-2.2%	?	?	18.4%	i
CO[C@@H]1CN(C)C(=O)c2ccc(NC(=O)C3CCCC3)cc2OC[C@@H](C)N(Cc2ccc(F)cc2)C[C@H]1C	?	·	-18.8%	-21.5%	·	23.1µM*
Cc1nc(C)c(C(=O)N/N=C/c2cc(Br)ccc2O)s1	i	?	?	2.06µM*	?	i
COc1ccc(NC(=O)CN(C)C(=O)c2ccc(S(=O)(=O)N3CCOCC3)cc2)cc1	i	·	-0.6%	1.5%	·	?
COCCn1c(C(C)C)nc2sc3ccccc3c(=O)c2c1=O	i	-14.6%	8.8%	-0.3%	?	16.4µM*
